According to PubChem BioAssay (NCI):
The panel holds about 83,000 compounds, 20% with a hit somewhere; the sample as a whole holds those more often.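 Method: cells in 96-well plates; compound added at one concentration; 48 h incubation; percent growth measured; values under 10 scored active.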 A number with no mark means an inactive call. Active and inactive are the calls of the source.

Assays:
Test in all cases: NCI-60 one-dose screen, 48 h (100 = growth as untreated, 0 = no growth, -100 = all killed)
Details in all cases: 10 µM unless noted
[1] = test system: NCI-H23 lung
[2] = test system: NCI-H226 lung
[3] = test system: NCI-H322M lung
[4] = test system: HOP-62 NSCLC
[5] = test system: NCI-H460 lung
[6] = test system: NCI-H522 lung
[7] = test system: A549/ATCC NSCLC
[8] = test system: 786-0 renal
[9] = test system: DU-145 prostate
[10] = test system: K-562 leukemia
[11] = test system: MALME-3M melanoma
[12] = test system: MDA-MB-231 breast
[13] = test system: RXF 393 renal
[14] = test system: SF-268 CNS
[15] = test system: SF-295 CNS
[16] = test system: SF-539 CNS
[17] = test system: UACC-257 melanoma
[18] = test system: M14 melanoma
[19] = test system: HOP-92 NSCLC
[20] = test system: COLO 205 colon

O=C(c1ccccc1)c1ccc(N2C(=O)C3C4c5ccccc5C(/C=C/C(=O)c5ccccn5)(c5ccccc54)C3C2=O)cc1 (stereo unspecified)
growth [1]: 14.2% | growth [2]: 12.7% | growth [3]: 74.9% | growth [4]: 24.3% | growth [5]: 6.4% (active) | growth [6]: 30.6% | growth [7]: 44.3% | growth [8]: 2.11% (active) | growth [9]: 21.4% | growth [10]: 15.9% | growth [11]: -18.2% (active) | growth [12]: -8.96% (active) | growth [13]: -48.5% (active) | growth [14]: 43.4% | growth [15]: 10.8% | growth [16]: -10.9% (active) | growth [17]: 43.6% | growth [18]: 21.3%

O=C(CCCCCCCn1cc(-c2cccnc2)nn1)Nc1ccccc1-c1ccccc1
growth [1]: 63.6% | growth [2]: 55.4% | growth [3]: 65.3% | growth [4]: 61.1% | growth [5]: 29.3% | growth [19]: 96.5% | growth [6]: 27.5% | growth [8]: 53.4% | growth [9]: 37.2% | growth [10]: 23.7% | growth [12]: 59.6% | growth [13]: 80.4% | growth [14]: 63.8% | growth [15]: -15.9% (active) | growth [16]: -7.88% (active) | growth [17]: 65.6% | growth [18]: 17.3%

Nc1nc(Nc2ccc(Cl)cc2)nn1S(=O)(=O)c1ccc(-c2ccc(F)cc2)cc1
growth [1]: 92% | growth [2]: 84.4% | growth [3]: 109% | growth [4]: 84.3% | growth [5]: 70.9% | growth [19]: 75.7% | growth [6]: 75.3% | growth [8]: 92.1% | growth [9]: 88.7% | growth [10]: 83.5% | growth [11]: 113% | growth [12]: 87.8% | growth [13]: 92.3% | growth [14]: 76.3% | growth [15]: 99.1% | growth [16]: 94% | growth [17]: 107% | growth [18]: 89.8%

O=C(NCc1cccnc1)c1cc(-c2csc3c(=O)cc(N4CCOCC4)oc23)cc2c1OCCO2
growth [1]: 50.3% | growth [2]: 49.8% | growth [3]: 40% | growth [4]: 30.9% | growth [5]: 52.5% | growth [6]: 28.4% | growth [7]: 40.2% | growth [8]: 43.5% | growth [9]: 70% | growth [10]: 24.8% | growth [11]: 47.9% | growth [12]: 21.5% | growth [13]: 40.6% | growth [14]: 53% | growth [15]: 30% | growth [16]: 10.6% | growth [17]: 47% | growth [18]: 43.4%

Clc1ccc(/C=N\N=c2\scc(-c3ccc(Cl)cc3)n2/N=C/c2ccc(Cl)cc2)cc1
growth [1]: 94.4% | growth [2]: 111% | growth [3]: 95.7% | growth [4]: 107% | growth [5]: 97.9% | growth [6]: 68.7% | growth [7]: 75.7% | growth [8]: 98.1% | growth [20]: 113% | growth [9]: 105% | growth [11]: 100% | growth [12]: 101% | growth [13]: 108% | growth [14]: 97.8% | growth [15]: 109% | growth [16]: 96.1% | growth [17]: 77.9%

CCCN1CCN(c2ccc3nc(-c4ccc5nc(-c6cc(OC)c(OC)c(OC)c6)[nH]c5c4)[nH]c3c2)CC1
growth [1]: 80.1% | growth [2]: 81.7% | growth [3]: 94% | growth [4]: 84.3% | growth [5]: 93.2% | growth [19]: 70.5% | growth [6]: 41.1% | growth [8]: 77.3% | growth [9]: 109% | growth [10]: 59.5% | growth [11]: 7.58% (active) | growth [12]: 98.4% | growth [13]: 15.6% | growth [14]: 75.6% | growth [15]: 65.9% | growth [16]: 59.6% | growth [17]: 71.7% | growth [18]: 63.9%

CC(=O)C(C(C)=O)c1nc2sc3cc(Cl)ccc3n2c(=N)c1C#N
growth [1]: 81.4% | growth [2]: 75.1% | growth [3]: 87.3% | growth [4]: 81.9% | growth [5]: 95.2% | growth [19]: 56% | growth [6]: 83% | growth [8]: 98.3% | growth [9]: 97.4% | growth [10]: 85.2% | growth [11]: 95.2% | growth [12]: 51.9% | growth [13]: 109% | growth [14]: 77.7% | growth [15]: 98.4% | growth [16]: 95.5% | growth [17]: 108% | growth [18]: 97.2%

CSc1ncc(C)c(Nc2ccc(Cl)cc2)n1
growth [1]: 99.6% | growth [2]: 104% | growth [3]: 106% | growth [4]: 111% | growth [5]: 103% | growth [6]: 80.1% | growth [7]: 96.4% | growth [8]: 91.9% | growth [9]: 102% | growth [10]: 94% | growth [11]: 122% | growth [12]: 110% | growth [13]: 114% | growth [14]: 99.9% | growth [15]: 96% | growth [16]: 118% | growth [17]: 127% | growth [18]: 112%

COC(=O)CCCNC(=O)C(=O)c1c(O)c(O)c(C(C)C)c2cc(C)c(-c3c(C)cc4c(C(C)C)c(O)c(O)c(C(=O)C(=O)NCCCC(=O)OC)c4c3O)c(O)c12
growth [1]: 11.8% | growth [2]: -17.2% (active) | growth [3]: 29.6% | growth [4]: 13% | growth [5]: 0.963% (active) | growth [6]: -38.9% (active) | growth [7]: -6.82% (active) | growth [8]: 4.56% (active) | growth [9]: -0.703% (active) | growth [10]: 6.26% (active) | growth [11]: 19.7% | growth [12]: -16.3% (active) | growth [13]: -6.97% (active) | growth [14]: 8.13% (active) | growth [15]: -7.03% (active) | growth [16]: -1.93% (active) | growth [17]: -21.5% (active) | growth [18]: -20.7% (active)

COc1ccc(OC)c(Nc2nc3nonc3nc2Nc2cccc(Br)c2)c1
growth [1]: 6.27% (active) | growth [2]: 13.4% | growth [3]: 5.13% (active) | growth [4]: 8.04% (active) | growth [5]: 0.718% (active) | growth [6]: -13% (active) | growth [7]: 9.15% (active) | growth [8]: 22.1% | growth [20]: -79.3% (active) | growth [9]: 26% | growth [10]: 10.2% | growth [11]: 11.3% | growth [12]: -8.18% (active) | growth [13]: 23.7% | growth [14]: 21.1% | growth [15]: -19.3% (active) | growth [16]: -7.16% (active) | growth [17]: -12.5% (active)

CCNCCNc1cc(-c2ccc(C(=O)OC)cc2)c(C#N)c2nc3ccccc3n12
growth [1]: 66.6% | growth [2]: 87.8% | growth [3]: 43.7% | growth [4]: 68.4% | growth [5]: 4.26% (active) | growth [19]: 71% | growth [6]: 32.3% | growth [8]: 44.2% | growth [9]: 38.1% | growth [10]: 2.65% (active) | growth [11]: 88.5% | growth [12]: 0.164% (active) | growth [13]: 16% | growth [14]: 30.8% | growth [15]: -62.1% (active) | growth [16]: -80.1% (active) | growth [17]: 53.1% | growth [18]: 31.5%

O=S(=O)(NCCNc1cc(-c2c(-c3cccc(O)c3)nc3sccn23)ccn1)c1ccc(Br)cc1
growth [1]: 76.2% | growth [2]: 62.3% | growth [3]: 81.1% | growth [4]: 102% | growth [5]: 54.1% | growth [6]: 66.1% | growth [7]: 50.1% | growth [8]: 52.7% | growth [9]: 57.9% | growth [10]: 34.5% | growth [11]: 78.8% | growth [12]: 72.8% | growth [13]: 60% | growth [14]: 41.3% | growth [15]: 69% | growth [16]: 75.2% | growth [17]: 89.1% | growth [18]: 60.8%

CCCn1nc(-c2ccccc2)c2c(-c3ccccc3)onc2c1=O
growth [1]: 85.6% | growth [2]: 87.5% | growth [3]: 95.4% | growth [4]: 74.2% | growth [5]: 98.1% | growth [19]: 75.6% | growth [6]: 62.6% | growth [8]: 94.1% | growth [9]: 104% | growth [10]: 29.1% | growth [11]: 96.5% | growth [12]: 81.6% | growth [13]: 90.2% | growth [14]: 89.2% | growth [15]: 74.3% | growth [16]: 85% | growth [17]: 112% | growth [18]: 57.2%

NC(=S)N/N=C/C(=O)O
growth [1]: 99.3% | growth [2]: 96.2% | growth [3]: 77.5% | growth [4]: 85.9% | growth [5]: 99.6% | growth [19]: 81.8% | growth [6]: 96.8% | growth [8]: 104% | growth [9]: 106% | growth [10]: 32.7% | growth [12]: 97.1% | growth [13]: 107% | growth [14]: 92.4% | growth [15]: 71.9% | growth [16]: 104% | growth [17]: 86.1% | growth [18]: 93.9%

CC12CC(C#N)CCC1O2 (stereo unspecified)
growth [1]: 109% | growth [2]: 115% | growth [3]: 127% | growth [4]: 108% | growth [5]: 103% | growth [19]: 93% | growth [6]: 109% | growth [8]: 102% | growth [9]: 127% | growth [10]: 101% | growth [11]: 128% | growth [12]: 104% | growth [13]: 119% | growth [14]: 110% | growth [16]: 96.6% | growth [17]: 98.3% | growth [18]: 107%

NC(=Nc1ccc(N)cc1)C(N)=Nc1ccc(N)cc1
growth [1]: 108% | growth [2]: 94.4% | growth [3]: 105% | growth [4]: 107% | growth [5]: 106% | growth [19]: 112% | growth [6]: 111% | growth [8]: 99.6% | growth [9]: 106% | growth [10]: 81.7% | growth [11]: 135% | growth [12]: 93.5% | growth [13]: 84.1% | growth [14]: 104% | growth [15]: 111% | growth [16]: 96.9% | growth [17]: 31.8% | growth [18]: 99.7%

Cc1cc(=O)c2cc3nc(-c4cccnc4)oc3c(Br)c2o1
growth [1]: 90% | growth [2]: 116% | growth [3]: 109% | growth [4]: 101% | growth [19]: 92% | growth [6]: 62.9% | growth [7]: 97.2% | growth [8]: 96.8% | growth [9]: 119% | growth [10]: 84% | growth [11]: 98.7% | growth [12]: 111% | growth [14]: 107% | growth [15]: 120% | growth [16]: 106% | growth [17]: 106% | growth [18]: 98.8%
